Among all 310,000 compounds or so, about 18,000 (5.8%) were called active. A call without a number means that no potency is given here. Roughly 22% stayed inconclusive and do not appear here. The sample holds actives, similar compounds and a random draw of the others, so the mix is not that of the screen. A number with no mark means an inactive call. The call rests on the fitted dose curve; in most records, active means well fitted inhibition curve with a large enough effect; inconclusive means small, poorly fitted or top-dose-only effect, or another doubt; inactive means no such curve, though single readings can be large or run the other way.
Test: Primary qHTS for delayed death inhibitors of the malarial parasite plastid, 48 hour incubation
Conditions: P. falciparum luciferase growth in erythrocytes; series mostly up to 28.7 µM
In short: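 Luciferase-expressing parasites in RBCs, 2% Hct / 0.1% parasitemia final; RPMI 1640 + 0.5% Albumax; 37 C, 5% CO2, one generation; luminescence read-out, lower signal = inhibition.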
Potency means the concentration at half of the fitted maximal effect.

SMILES | Potency | activity change, negative = inhibition
COc1ccc2ccn(C)c2c1 | inactive | –
CCCc1cc(-c2n[nH]c(=S)n2CC)c2ccccc2n1 | 1.31 µM (active) | –
COc1ccc(NC(=O)COc2ccc(C(=O)c3ccc(F)cc3)cc2)cc1S(N)(=O)=O | inactive | –
Cc1cc(N2C(=O)C(O)=C(C(=O)c3ccc(C)o3)C2c2ccc(OCc3ccccc3)cc2)no1 (configuration not stated) | inactive | –
COC(=O)COc1ccc(S(=O)(=O)N2CCOCC2)cc1 | inactive | –
COc1cccc(NC(=O)N2C3CCCC2CC(NC(C)=O)C3)c1 (configuration not stated) | inactive | –
CCN(CC)S(=O)(=O)c1ccc(N2CCOCC2)c(NC(=O)C2COc3ccccc3O2)c1 (configuration not stated) | inactive | –
Cc1nn(C(=O)c2ccoc2C)c(N)c1-c1ccccc1 | inactive | –
COc1ccc2oc(=O)c(C(=O)N3CCN(c4ccccc4F)CC3)cc2c1 | inactive | –
O=C(Nc1ccc(Br)cn1)c1ccc([N+](=O)[O-])o1 | inactive | –
COc1ccc2c3c(c(=O)oc2c1)C1O[C@](CCCCN2C(=O)c4ccccc4C2=O)(Cc2c1ccc1ccccc21)O3 | – | 44.1% [at 5.75 µM]
COc1ccccc1N(C(=O)Cn1nnc2ccccc21)C(C(=O)NCc1ccco1)c1ccc(C)o1 (configuration not stated) | 13.1 µM (active) | –
O=C(NC1CCCC1)C1CC(=O)N(c2ccc(F)cc2)C1 (configuration not stated) | inactive | –
Cc1ccn(CCC(=O)N2c3ccccc3CC2C)n1 (configuration not stated) | inactive | –
O=C(NC1C2CC3CC(C2)CC1C3)c1ccc(N2CCNCC2)c([N+](=O)[O-])c1 (configuration not stated) | inactive | –
CC(C)c1ccc(-c2noc(C3CCCN(S(C)(=O)=O)C3)n2)cc1 (configuration not stated) | inactive | –
CN(C)c1nc(=Nc2cccc(Cl)c2)ss1 | 1.04 µM (active) | –
CCCCN(C(=O)C1CCC1)c1c(N)n(Cc2ccccc2)c(=O)[nH]c1=O | inactive | –
CCc1cccc(C)c1NC(=O)COC(=O)CNC(=O)c1cccs1 | inactive | –
COc1ccccc1C(=O)NCCC(=O)NN1C(=O)NC2(CCCCC2)C1=O | inactive | –
O=C(CCCN1C(=O)/C(=C\c2ccccc2)SC1=S)Nc1ccccc1O | inactive | –
CCSc1nsc(NC(=O)Nc2ccccc2OC)n1 | inactive | –
CC(C)Cc1cc(C(=O)NCCc2ccccc2)no1 | inactive | –

SMILES | Potency | activity change, negative = inhibition
Cc1nc2nc(C)c(NS(=O)(=O)c3ccc(C(C)(C)C)cc3)c(=O)n2[nH]1 | inactive | –
CCOCCn1c(-c2ccccc2)nc2ccccc21 | inactive | –
COc1cc(NC(=O)CSC(=S)N2CCCC2)c(OC)cc1Cl | inactive | –
COc1ccc(CCNC(=O)COc2ccc3c(c2)OCO3)cc1 | inactive | –
CC(C)Cc1nc(Nc2ccc(S(=O)(=O)N3CCCC3)cc2)c2nnn(Cc3ccccc3)c2n1 | 4.65 µM (active) | –
CCCNC(=S)N1CCC(NC(=O)c2ccc(OC)cc2)CC1 | inactive | –
Cc1ccc2c(c1)C1CN(C)CCC1N2C(=S)Nc1ccc(OC(F)F)cc1 (configuration not stated) | inactive | –
O=C(O)C1CSC(c2cccnc2)N1 (configuration not stated) | inactive | –
Cc1cc(C)c(C)c(S(=O)(=O)Nc2ccc(O)cc2)c1C | 7.38 µM (active) | –
CC(=O)Nc1ccc(CC#N)cc1 | inactive | –
O=C(CNc1ccccc1N1CCCC1=O)Nc1cc(Cl)ccc1-n1cncn1 | inactive | –
O=C(Nc1ccccc1Cl)NC1(C(=O)N2CCOCC2)CCCCC1 | inactive | –
Cc1nn(CC(=O)NC2CCCCC2)c(=O)c2cccn12 | inactive | –
COc1ccc(CSc2nc(N3CCOCC3)c3c(c2C#N)CC(C)(C)OC3)cc1 | 11.7 µM (active) | –
CCOC(=O)N1CCC(NC(=O)c2cnn3ccccc23)CC1 | inactive | –
Cc1cccc(C)c1NC(=O)CNC(=O)c1c(C)nn(-c2ccccc2)c1C | inactive | –
CCn1cc(C(=O)NCCO)c(=O)c2cc(F)c(N3CCN(C)CC3)cc21 | inactive | –
Cc1nc(C)c(-c2nnc(-c3cccc(S(=O)(=O)N(C)C)c3)o2)cc1C(=O)NN | inactive | –
O=C(Nc1cccc(F)c1)NC1CCCc2ccccc21 (configuration not stated) | inactive | –
CCc1ccc(-c2cc(C(=O)NN3CCN(C)CC3)c3ccccc3n2)cc1 | inactive | –
CCn1c(SCC(=O)Nc2ccc3c(c2)OCCO3)nc2c(c1=O)SC(C)C2 (configuration not stated) | inactive | –
O=C(NCCc1ccccc1)C1CCC(Cn2c(=O)c3ccccc3n(Cc3cccnc3)c2=O)CC1 (configuration not stated) | 11.7 µM (active) | –
CCOC(=O)/C(C#N)=C/c1ccc(N2CCN(Cc3ccccc3)CC2)cc1 | inactive | –

SMILES | Potency | activity change, negative = inhibition
O=C(CSc1nc(C2CC2)nc2ccccc12)Nc1cccc(O)c1 | inactive | –
O=C(NCCCc1ccccc1)C(=O)c1c[nH]c2ccccc12 | inactive | –
O=[N+]([O-])c1ccc(NC(=S)N2CCN(c3ccccn3)CC2)cc1 | inactive | –
Nc1nc(SCC(=O)Nc2ccc(Cl)cc2C(F)(F)F)n[nH]1 | inactive | –
Cc1nc2ccccc2c2oc(C(=O)NCC3CCCO3)cc12 (configuration not stated) | inactive | –
COc1cccc(-n2cc3c(c2-c2ccccc2)c(=O)n(C)c(=O)n3C)c1 | 5.22 µM (active) | –
O=S(=O)(NCCS(=O)(=O)N1CCN(c2ccccc2)CC1)c1ccc(F)cc1 | inactive | –
Cc1ccc2nc(NC3=NCN(CCc4ccccc4)CN3)nc(C)c2c1 | inactive | –
OCC[C@H]1C[C@H](O)[C@@H](O)[C@]2(CCc3ccccc3O2)O1 | inactive | –
O=c1c2ccccc2ccc2ccc(P(=O)(O)O)cc12 | inactive | –
CC1CCc2sc3nc(N4CCN(CCO)CC4)n4ncnc4c3c2C1 (configuration not stated) | inactive | –
COc1cccc(C(=O)Nc2nnc(S(=O)(=O)N3CCCCC3)s2)c1 | inactive | –
CC(C)c1ccc(Cc2nnc(NCCCO)[nH]c2=O)cc1 | inactive | –
O=C(O)c1ccccc1-c1ccccc1C(=O)NCc1cccnc1 | inactive | –
CC(C)CCn1c(=O)c2c(nc3n2CCCN3Cc2ccccc2)n(C)c1=O | 9.28 µM (active) | –
CN=C1S/C(=C\c2c(OC)cc(OC)cc2OC)C(=O)N1C | inactive | –
Cc1nn(Cc2ccccc2)c(C)c1NS(=O)(=O)c1ccccc1 | inactive | –
CCOC(=O)c1cc(=O)c2ccc(OCc3ccccc3)cc2o1 | inactive | –
CCCCn1c(N)c(N(CCOC)C(=O)CSCC(=O)Nc2cccc(C)c2)c(=O)[nH]c1=O | inactive | –
CS(=O)(=O)c1sc2nc(-c3ccccc3)cc(-c3ccccc3)c2c1N | 4.65 µM (active) | –
CCOc1cccc(=NC2CCCCC2)c2c(C)[nH]c(C)c12 | 2.33 µM (active) | –

Reference: PubChem BioAssay AID504832 (National Center for Advancing Translational Sciences (NCATS), 2011)
